An excerpt weighted towards active compounds, which were near 3.2% of everything screened.
TROY NFkB inh = inhibitors of TROY-driven NF-kB signaling, primary screen, Q293 LMP1-TROYcd cells, NF-kB luciferase, uHTS; Q293 LMP1-TROYcd NF-kB luciferase reporter, 4 h; inhibition, % at 10 µM; actives 0.98% (n = 360,000);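 active = compounds whose plate-normalised and pattern-corrected inhibition of the luciferase reporter signal at the single screening dose is 50% or more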
EWS-Fli block = EWS/Fli-driven NR0B1 reporter inhibitors, primary screen, A673 cells, NR0B1 luciferase, luminescence, MLPCN library. inhibition, % at 12.6 µM. actives 0.67% (n = 350,000). viability-normalised. AID 651661, 2012;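 active = mean inhibition of at least 50% after viability correction, with every replicate also passing that limit; inconclusive = mean reaches 50% but only one of two replicates passes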;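 note: firefly luciferase signal divided by Alamar Blue viability fluorescence both relative to DMSO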
TWEAK-Fn14 inh = inhibitors of TWEAK-Fn14 signaling, primary screen, luciferase reporter cells, uHTS; TWEAK-stimulated Fn14 reporter cells, luciferase luminescence, 8 h; inhibition, % at 10 µM; actives 2% (n = 360,000); in the data active = inhibition above about 50%
EBV LMP1 NFkB = EBV LMP1-driven NF-kappaB luciferase reporter inhibitors, primary screen, cell-based, luminescence, single point; LMP1-induced NF-kappaB luciferase reporter cells; AID 504558, 2011; actives 0.69% (n = 350,000); inhibition, % at 12.5 µM; in the data active = inhibition above about 41%; inconclusive = no clear call, values can overlap the other calls
LGR2 antag = inhibitors of bursicon-induced LGR2 CRE-luciferase signal, primary screen, cell-based, HEK293, CRE-luciferase reporter, bursicon stimulation; Drosophila bursicon receptor LGR2 (rickets); AID 720647, 2013; bursicon-stimulated, 4 h; inhibition, % at 9.99 µM; actives 0.35% (n = 380,000);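 active = drop in luminescence signal, shown as inhibition above about 50% in the replicate tests, limit read from the data, passing the limit was not always enough; inconclusive = probably only some replicates passing the limit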;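 note: agonist challenge used bursicon conditioned medium at about half maximal strength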
PAX8 inh HTS = inhibitors of PAX8-driven TPO luciferase reporter, primary screen, RMG-I cells, single concentration. SteadyGlo, 24 h. inhibition, % at 12.6 µM. actives 1.2% (n = 360,000). AID 652154, 2013;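 active = mean replicate inhibition at least 60% with every replicate also reaching 60%; inconclusive = only one of the two criteria is met; inactive = mean below 60% and not all replicates reaching 60%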;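 note: luciferase light reporting Pax8 driven TPO promoter activity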
Hits are given with their value.

For Cc1cccc(-n2ccnc2SCC(=O)Nc2ccc3c(c2)OCCO3)c1 the results were TROY NFkB inh 51, TWEAK-Fn14 inh inactive, EBV LMP1 NFkB inactive and LGR2 antag inactive.
`Cc1c(C(=O)NCc2ccc(C(C)C)cc2)sc(=O)n1Cc1ccc(S(=O)(=O)N(C)C)cc1` gave TROY NFkB inh inactive, EWS-Fli block inactive, TWEAK-Fn14 inh 64, LGR2 antag inactive and PAX8 inh HTS inactive.
Screening Cc1ncc([N+](=O)[O-])n1Cc1cccc(F)c1 returned TROY NFkB inh inactive, EWS-Fli block inactive, TWEAK-Fn14 inh 70, EBV LMP1 NFkB inactive, LGR2 antag inactive and PAX8 inh HTS inactive.
Screening C#CC(=O)CC1(CN(Cc2ccccc2)C(=O)OC(C)(C)C)CCCCC1 returned TROY NFkB inh inactive, EWS-Fli block inactive, TWEAK-Fn14 inh inactive, EBV LMP1 NFkB inactive, LGR2 antag inactive and PAX8 inh HTS 76.
For COCC(=O)N1[C@@H](CO)[C@@H]2c3ccccc3N(C(=O)Nc3ccccc3Cl)C[C@@H]21 the results were EWS-Fli block inactive, LGR2 antag inactive and PAX8 inh HTS inactive.
For COc1cccc(NC(=O)Nc2nccc(C)n2)c1 the results were TROY NFkB inh inactive, EWS-Fli block inactive, TWEAK-Fn14 inh 62.1, EBV LMP1 NFkB inactive, LGR2 antag inactive and PAX8 inh HTS inactive.
Cc1cccc(C(=O)n2c(=S)nc3cc(C)ccn32)c1 was read as TROY NFkB inh 71, EWS-Fli block inactive, TWEAK-Fn14 inh 85, EBV LMP1 NFkB inactive, LGR2 antag 80 and PAX8 inh HTS inactive.
For Cc1ccc(S(=O)(=O)N(C)C[C@H]2Oc3c(NC(=O)Nc4ccc(F)cc4)cccc3C(=O)N([C@@H](C)CO)C[C@H]2C)cc1 the results were EWS-Fli block inactive, LGR2 antag inactive and PAX8 inh HTS 78.
`O=C(Nc1cccc(NC(=O)c2ccccc2Cl)c1)c1ccc([N+](=O)[O-])o1` gave TROY NFkB inh inactive, EWS-Fli block inactive, TWEAK-Fn14 inh inactive, EBV LMP1 NFkB inactive, LGR2 antag inactive and PAX8 inh HTS 98.
Screening c1ccc2c(c1)CCCC2C1=NCCN1 (stereo not drawn) returned TROY NFkB inh inactive, EWS-Fli block inactive, TWEAK-Fn14 inh inactive, EBV LMP1 NFkB 79.4 and PAX8 inh HTS inactive.
COc1ccc(N=Nc2ccc3ccccc3c2)c(O)c1 was read as TROY NFkB inh 62.8, EWS-Fli block inactive, TWEAK-Fn14 inh 80.9, EBV LMP1 NFkB inactive, LGR2 antag 60.5 and PAX8 inh HTS inactive.
Screening CCCC#Cc1ccc([C@H]2[C@@H](CO)N3C(=O)CN(C(=O)Nc4ccccc4)C[C@@H]23)cc1 returned EWS-Fli block inactive and LGR2 antag inactive.
For COCC(=O)Nc1ccc2c(c1)[C@H]1C[C@H](CC(=O)NCCN3CCCCC3)O[C@H](CO)[C@H]1O2 the results were EWS-Fli block inactive, LGR2 antag inactive and PAX8 inh HTS inactive.
`CCCN(C)C[C@H]1OCCCC[C@@H](C)Oc2ccc(NS(=O)(=O)c3c(C)noc3C)cc2C(=O)N([C@@H](C)CO)C[C@H]1C` gave EWS-Fli block inactive, LGR2 antag inactive and PAX8 inh HTS inactive.
C(=N\Nc1nc(-c2ccccc2)cs1)/c1ccncc1 was read as TROY NFkB inh inactive, EWS-Fli block inactive, TWEAK-Fn14 inh inactive, EBV LMP1 NFkB inactive, LGR2 antag inactive and PAX8 inh HTS inactive.
`Nc1ccc(-c2nc3c(Cl)c(N)ccc3[nH]2)cc1` gave TROY NFkB inh inactive, TWEAK-Fn14 inh 61 and EBV LMP1 NFkB inactive.
`O=C1N(CCS(=O)(=O)c2ccccc2)Cc2ccccc2[C@@H]2OC(c3ccc(OCCCO)cc3)=N[C@]12CCS(=O)(=O)c1ccccc1` gave EWS-Fli block inactive and PAX8 inh HTS inactive.
CNC[C@H]1Oc2ccc(NC(=O)NC(C)C)cc2CC(=O)N([C@@H](C)CO)C[C@@H]1C was read as EWS-Fli block inactive, LGR2 antag inactive and PAX8 inh HTS 91.
`Cc1c(C(=O)OC2CCCC2)[nH]c2c1C(=O)CC(c1ccco1)C2` (stereo not drawn) gave TROY NFkB inh inactive, EWS-Fli block inactive, TWEAK-Fn14 inh inactive, EBV LMP1 NFkB inactive, LGR2 antag inactive and PAX8 inh HTS 76.
